In PubChem BioAssay (NCATS):
Records with an inconclusive call do not appear. Activity calls are given as the source filed them. The call rests on the fitted dose curve; in most records, active means well fitted inhibition curve with a large enough effect; inconclusive means small, poorly fitted or top-dose-only effect; inactive means flat fitted curve, though single readings scatter.

Columns and labels:
Test in all cases: qHTS profiling for inhibitors of Plasmodium falciparum proliferation (AID 504749); further: nearly all actives have a fitted effect of over 60% in size
Conditions in all cases: P. falciparum in erythrocytes, SYBR Green DNA, 72 h; series mostly up to 28.7 µM
AS120 = system: AS120
Procedure, shortened: (§1)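 Three-day growth assay of blood-stage parasites in erythrocytes (0.3% parasitemia, 2.5% hematocrit) at 37 C, 5% CO2, quantified by SYBR Green DNA staining after overnight detergent lysis.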

ATS189 = system: ATS189
Procedure, shortened: as §1

CP185 = system: CP185
Procedure, shortened: as §1

CP191 = system: CP191
Procedure, shortened: as §1

CP192 = system: CP192
Procedure, shortened: as §1

CP194 = system: CP194
Procedure, shortened: as §1

CP201 = system: CP201
Procedure, shortened: as §1

CP237 = system: CP237
Procedure, shortened: as §1

CP238 = system: CP238
Procedure, shortened: as §1

CP247 = system: CP247
Procedure, shortened: as §1

CP265 = system: CP265
Procedure, shortened: as §1

CP266 = system: CP266
Procedure, shortened: as §1

CP268 = system: CP268
Procedure, shortened: as §1

CP305 = system: CP305
Procedure, shortened: as §1

DIV30 = system: DIV30
Procedure, shortened: as §1

HB3 = system: HB3
Procedure, shortened: as §1

P94_40 = system: P94_40
Procedure, shortened: as §1

PC49 = system: PC49
Procedure, shortened: as §1

TAB109 = system: TAB109
Procedure, shortened: as §1

TAB113 = system: TAB113
Procedure, shortened: as §1

Measured: Potency

CC1(C)[C@@H]2CC[C@]1(C)[C@@H](OC(=O)CSC#N)C2
inactive: all assays above

COc1cccc2c1C(=O)c1c(O)c3c(c(O)c1C2=O)C[C@](O)(C(=O)CO)C[C@@H]3O[C@H]1C[C@H](N)[C@@H](O)[C@H](C)O1
inactive: all assays above
